The source made the active and inactive calls. How the source made its calls: active means hit-call score of the fitted dose curve at least 0.9, where 1 is the maximum; inactive means score below 0.9.
target: X-box-binding protein 1 (Homo sapiens) (UniProt P17861); test: ATG_Xbp1_CIS: Attagene CIS-FACTORIAL HepG2 Assay for human X-box Binding Protein 1 (XBP1) (AID 2282972); details: HepG2 XBP1 cis-element reporter, Attagene multiplex; actives raise or lower the signal
Description: ATG_CIS is a cell-based, multiplexed-readout assay that uses HepG2, a human liver cell line, with measurements taken at 24 hours after chemical dosing in a 24-well plate.ATG_Xbp1_CIS is one of 52 assay component(s) measured or calculated from the ATG_CIS assay. It is designed to make measurements of mRNA induction, a form of inducible reporter, as detected with fluorescence intensity signals by Reverse transcription polymerase chain reaction (RT-PCR) and Capillary electrophoresis technology.Data from the assay component ATG_Xbp1_CIS was analyzed into 1 assay endpoint. This assay endpoint, ATG_Xbp1_CIS, was analyzed with bidirectional fitting relative to DMSO as the negative control and baseline of activity. Using a type of inducible reporter, measures of mRNA for gain or loss-of-signal activity can be used to understand the reporter gene at the transcription factor-level as they relate to the gene XBP1. Furthermore, this assay endpoint can be referred to as a primary readout, because this assay has produced multiple assay endpoints where this one serves a reporter gene function. To generalize the intended target to other relatable targets, this assay endpoint is annotated to the dna binding intended target family, where the subfamily is basic leucine zipper.
Human liver HepG2 cells are transiently transfected with multiple reporter transcription units (MRTUs) in 6-well plates using FuGene 6 reagent (Roche; 3 ml FuGene/1 mg DNA). The MRTU constructs are regulated by a cis-regulating element (promoter). […] A major difference between the CIS and TRANS system is that in CIS activities of endogenous TFs are measured, whereas the TRANS assay evaluates changes in activities of exogenous, chimeric NR-Gal4 proteins. […] At the end of 24 hour incubation, total RNA was isolated using TriZol reagent (Invitrogen). The isolated RNA is then reverse-transcribed using oligo(dT) primer and Mo-MLV reverse transcriptase (Invitrogen) with DNAse I (Ambion) treatment for 30 min. The one-tenth of the produced cDNA was amplified by PCR using Taq DNA polymerase (Invitrogen) and two reporter sequence-specific primers. The PCR products were fluorescently labeled by primer extension with 6-arboxyfluorescein (6-FAM) 5'-labeled reporter sequence-specific primer (2 min at 95 C, 20 s at 68 C and 10 min at 72 C) and these products were digested with 5U of HpaI (New England Biolabs) for 2h at 37 C. The fragments were purified using Qiaquick PCR columns (Qiagen), analyzed on an ABI 3130xL genetic analyzer (Applied Biosystems) with peak positions identified by using a set of X-rhodamine (ROX)-labeled MapMarker1000 molecular weight standards (BioVentures). The raw capillary electrophoresis data was processed using Attagraph software (Attagene).

Chain of X-box-binding protein 1 (Homo sapiens) (P17861 whole entry, looked up): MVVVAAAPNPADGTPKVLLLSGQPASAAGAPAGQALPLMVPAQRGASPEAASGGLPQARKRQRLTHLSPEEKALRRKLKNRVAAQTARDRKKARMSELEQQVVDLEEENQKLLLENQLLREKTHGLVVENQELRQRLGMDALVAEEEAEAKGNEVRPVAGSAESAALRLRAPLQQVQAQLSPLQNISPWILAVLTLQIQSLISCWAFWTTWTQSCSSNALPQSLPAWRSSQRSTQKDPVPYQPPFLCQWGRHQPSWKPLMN

Q: For `CCCCCOC(C)=O`, which outcome is on record?
A: Its outcome is “inactive”.

Q: With `CNC(C)=O` as the compound, how does the outcome read?
A: Its outcome is “inactive”.

Q: For `CCCCCCCC1CCC(=O)O1` (stereo not given), which outcome is on record?
A: The outcome was “inactive”.

Q: With `CC[C@H](C)C(=O)O[C@H]1C[C@H](O)C=C2C=C[C@H](C)[C@H](CC[C@@H](O)C[C@@H](O)CC(=O)O)[C@H]21` as the compound, how does the outcome read?
A: The outcome was “inactive”.

Q: For `OCCC(F)(F)C(F)(F)C(F)(F)C(F)(F)F`, which outcome is on record?
A: The outcome was “inactive”.

Q: For `O=C(O)c1cccc(C(=O)O)c1`, which outcome is on record?
A: The outcome was “inactive”.

Q: With `c1ccc(C(O[C@@H]2CCCN(CCc3ccc4c(c3)OCO4)C2)c2ccccc2)cc1` as the compound, how does the AC50 read?
A: The AC50 was 20.9 µM (active).

Q: Which outcome does the source give for `CCOc1ccc2[nH]cc(C(=O)NCc3ccccc3)c(=O)c2n1` here?
A: The outcome was “inactive”.

Q: Which outcome does the source give for `CCCc1ccccc1` here?
A: The outcome was “inactive”.

Q: With `OC(CCl)CCl` as the compound, how does the outcome read?
A: Its outcome is “inactive”.

Q: How did the outcome turn out when `NC(=O)N(O)[C@@H]1COc2cc(OCc3ccccc3)ccc21` was run?
A: Its outcome is “inactive”.

Q: For `NC(N)=O`, which outcome is on record?
A: The outcome was “inactive”.

Q: How did the outcome turn out when `CCCOc1ccc(S(=O)(=O)N2CCN(CC)CC2)cc1-c1nc2c(CC)n(Cc3ccccn3)nc2c(=O)[nH]1` was run?
A: The outcome was “inactive”.

Q: With `CCCCCCOC(=O)CC(CC(=O)OCCCCCC)(OC(=O)CCC)C(=O)OCCCCCC` as the compound, how does the outcome read?
A: The outcome was “inactive”.

Q: `CC(C)CC(C)O` (stereo not given) was tested. Which outcome did it give?
A: The outcome was “inactive”.

Q: `CCCCN1C(=O)[C@@H]([C@H](O)C2CCCCC2)NC(=O)C12CCN(Cc1ccc(Oc3ccc(C(=O)O)cc3)cc1)CC2` was tested. Which outcome did it give?
A: The outcome was “inactive”.

Q: `O=S(=O)(O)CCC(F)(F)C(F)(F)C(F)(F)C(F)(F)C(F)(F)C(F)(F)F` was tested. Which outcome did it give?
A: The outcome was “inactive”.

Q: Which outcome does the source give for `c1ccc2ncccc2c1` here?
A: Its outcome is “inactive”.

Q: With `Cn1cc[nH]c1=S` as the compound, how does the outcome read?
A: Its outcome is “inactive”.

Q: How did the outcome turn out when `CCCCCCCCCCCCCCCCOS(=O)(=O)O` was run?
A: The outcome was “inactive”.

Q: Which outcome does the source give for `CCCCCCCCCC` here?
A: The outcome was “inactive”.

Q: Which outcome does the source give for `COS(C)(=O)=O` here?
A: Its outcome is “inactive”.

Q: How did the outcome turn out when `CCCC(CCC)C(=O)O` was run?
A: Its outcome is “inactive”.

Q: For `CC(C)c1nnc2ccc(-c3ocnc3-c3cc(F)ccc3F)cn12`, which outcome is on record?
A: Its outcome is “inactive”.

Q: With `OCCNCCO` as the compound, how does the outcome read?
A: The outcome was “inactive”.

Q: `O=C(O)CO` was tested. Which outcome did it give?
A: Its outcome is “inactive”.

Q: With `OC(Cn1cncn1)(Cn1cncn1)c1ccc(F)cc1F` as the compound, how does the outcome read?
A: The outcome was “inactive”.

Q: Which outcome does the source give for `O=S(=O)(O)c1ccc(N=Nc2c(O)ccc3cc(S(=O)(=O)O)ccc23)cc1` here?
A: Its outcome is “inactive”.

Q: For `NNC(=O)c1ccncc1`, which outcome is on record?
A: The outcome was “inactive”.

Q: For `CCCCC(CC)C(=O)OCCOCCOCCOC(=O)C(CC)CCCC` (stereo not given), which outcome is on record?
A: The outcome was “inactive”.

Q: `Cc1nccn1-c1ccc(Sc2cccc(C3(C(N)=O)CCOCC3)c2)cc1` was tested. Which AC50 did it give?
A: The AC50 was 1.57 µM (active).

Q: Which AC50 does the source give for `O=C(O)c1cccc(C[C@@H]2COc3ccc(OCc4nc5cc(F)ccc5s4)cc3[C@@H]2O)c1` here?
A: Its AC50 is 160 µM (active).

Q: How did the outcome turn out when `Cc1nc(-c2ccccn2)ncc1C(=O)Nn1cc(C)c2cc(F)ccc21` was run?
A: Its outcome is “inactive”.

Q: `OCC(CO)(CO)CO` was tested. Which outcome did it give?
A: Its outcome is “inactive”.

Q: Which outcome does the source give for `C[Si](C)(C)C(F)(F)C(F)(F)C(F)(F)F` here?
A: Its outcome is “inactive”.

Q: `O=C(NO)C1(NS(=O)(=O)c2ccc(Oc3ccc(F)cc3)cc2)CCOCC1` was tested. Which outcome did it give?
A: Its outcome is “inactive”.

Q: For `OCc1c[nH]c2ccccc12`, which outcome is on record?
A: Its outcome is “inactive”.

Q: `O=C1CN(N=Cc2ccc([N+](=O)[O-])o2)C(=O)N1` was tested. Which outcome did it give?
A: The outcome was “inactive”.

Q: `CC1(C)C(=O)N(Cl)C(=O)N1Cl` was tested. Which outcome did it give?
A: Its outcome is “inactive”.

Q: Which outcome does the source give for `Cc1ncc([C@@H](CCCCCCc2ccc3c(n2)NCCC3)CC(=O)O)cn1` here?
A: The outcome was “inactive”.
